Shown are actives, neighbours in structure and some others; about 5.9% of the full set was active somewhere.
FXN GAA850 act – frataxin GAA850 promoter activation; activation, % at 6 µM; HEK293 lucGAA850 FXN promoter luciferase reporter, 24 h; percent of 10 µM SAHA response; 0.56% of 360,000 active;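 active = activation above the average of all compounds screened plus 3 SD, cutoff fixed separately per campaign, cut at about 7.5% in these data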;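 note: 0% = DMSO wells and 100% = 10 µM SAHA wells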
HSF1 inh – HSF1 inhibition; NIH3T3-HGL HSE-luciferase, MG132-induced, luminescence 8 h; active compounds read low; activity change, negative = inhibition, % at 7.5 µM (by protocol); 0.77% of 300,000 active; AID 2098;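 active = more than half of replicate wells show activity change below -50%, luminescence cut by over half; inconclusive = some wells, but at most half, below -50%; inactive = no replicate well below -50%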;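 note: luciferase reports HSF-1 transcriptional activity via heat shock element; 0% = median of DMSO wells and -100% = zero luminescence signal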
AHR act – activates the human aryl hydrocarbon receptor; AID 2796; 2.5% of 320,000 active; P35869; activation, % at 5 µM; AHR-responsive luciferase reporter cells, luminescence; in the data active = activation above about 47%;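 note: 0% = vehicle wells and 100% = reference agonist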
HSP90 refold inh – HSP90 refolding inhibition in rabbit reticulocyte lysate; inhibition, % at 5.6 µM; 0.91% of 290,000 active; AID 1789; luciferase refolding luminescence, 3 h;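 active = inhibition above the screen-wide mean plus 3 SD, computed separately per campaign, cut at about 16% in these data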;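 note: 0% = DMSO wells and 100% = 60 µM geldanamycin wells; inhibitors lower the luminescence because luciferase stays unfolded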
HSF-1 act – increases HSF-1 driven luciferase reporter signal. NIH3T3-HGL HSF-1 luciferase reporter, MG132, 8 h; 100% = twice DMSO control signal. 1.7% of 300,000 active. activation, % at 9 µM. AID 504408;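 active = mean replicate activation of at least 50% with a set share of replicates each reaching 50%; inconclusive = only one of those two conditions met; inactive = mean below 50% and too few replicates reaching it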;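 note: 0% = median of the neutral control wells and 100% = twice that signal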
NR0B1 inh – inhibits human nuclear receptor DAX1. HEK293 Gal4-DAX1 luciferase reporter, luminescence. inhibition, % at 6.75 µM. 0.99% of 340,000 active. AID 504766;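 active = inhibition above the mean over all tested compounds plus 3 SD, cut at about 4.2% in these data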;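 note: 0% = DAX1-transfected cells with DMSO and 100% = empty-vector control cells with DMSO; inhibition shows as a rise in luminescence from relieved DAX1 repression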
* marks the source's active call; other numbers are inactive results; ? = inconclusive; . = not tested or not shown.

SMILES	FXN GAA850 act	HSF1 inh	AHR act	HSP90 refold inh	HSF-1 act	NR0B1 inh
O=C(c1ccccc1)c1cccc[n+]1[O-]	1	0	0	-5	4	6.2*
C[C@@H]1C[C@H]2[C@@H]3CCC4=CC(=O)C=C[C@]4(C)[C@@]3(F)[C@@H](O)C[C@]2(C)[C@@]1(O)C(=O)CO	1	-53*	13	.	-61	0
O=P(CCCCCCCCCP(=O)(c1ccccc1)c1ccccc1)(c1ccccc1)c1ccccc1	-8	-4	0	6	17	-2
COc1ccc(C(=O)Nc2ccccc2C(N)=O)cc1	4	8	9	-7	19	0
CC(=NNC(=S)SCc1ccccc1)c1ccccn1	-3	95*	.	.	95*	1
COc1ccc(OC)c(NC(=O)C2(C)CCN2Cc2ccccc2OC(F)F)c1 (stereo not given)	-1	.	.	.	.	.
Nc1c(C(=O)Nc2ccc3c(c2)OCCO3)nnn1Cc1ccc(Br)cc1	1	30	51*	.	56*	2
CCOc1ccc(-n2c(SCC(=O)NC)nnc2-c2ccco2)cc1	4	4	2	-3	18	-1
CCOC(=O)C1CCN(C(=O)COc2ccc(S(=O)(=O)N3CCOCC3)cc2C)CC1	-1	6	-2	-2	12	0
Cc1nn(-c2cccc(Cl)c2)c2c1C(c1ccncc1)C(C#N)=C(N)O2 (stereo not given)	-4	67	6	4	82*	1
CCn1c(C)cc(/C=C2\NC(=O)N(CC(=O)Nc3ccc(F)cc3)C2=O)c1C	-1	-6	24	2	-5	0
COc1ccc(C2=NN3C(C2)c2ccccc2OC3c2cccs2)cc1 (stereo not given)	5	17	2	-1	63*	2
Cc1sc2nc(CN3CCOCC3)nc(NS(=O)(=O)c3ccccc3)c2c1C	1	3	3	-3	28	6.3*
Cc1ccsc1/C=N/N=C/c1sccc1C	2	-8	70*	14	4	2
CCc1nc(SCc2cccnc2)c2c(=O)n(C)c(=O)n(C)c2n1	3	1	48*	0	5	-1
Cc1ccc(C(=O)Nc2cc(Cl)ccc2-n2cncn2)o1	0	2	58*	.	5	2
CCOC(=O)C1CCN(CC(=O)c2c(C)[nH]c3ccccc23)CC1	-2	-5	15	0	8	2
Cc1cccc(OCC(=O)Nc2ccc3c(c2)OCCO3)c1	2	.	3	1	.	-1
O=C(COc1ccc(Cl)cc1Cl)NCCC1=CCCCC1	2	2	0	-1	7	0
Cc1cc(NC(=O)c2nn(C)c(C)c2[N+](=O)[O-])no1	0	1	0	2	2	0
CC[C@]12c3[nH]c4cc(-c5ccco5)ccc4c3CCN1C(=O)[C@@H](CC(=O)NCCCn1ccnc1)C[C@@H]2C(=O)N1CCN(C(=O)C2CC2)CC1	2	.	.	.	.	-1
CCOC(=O)/C(C#N)=C/C=C1/C=CC=CN1C	2	3	-3	5	35	5.7*
CN1CCN(C(=O)/C(=C/c2cn(C)c3ccccc23)NC(=O)c2ccccc2)CC1	-1	-9	50*	-3	-14	0
O=C(NC1CCS(=O)(=O)C1)Oc1ccccc1 (stereo not given)	0	6	-2	0	8	0
O=[N+]([O-])c1cccc(-c2ccc(/C=N/NC(=S)Nc3ccccc3)o2)c1	-2	8	65*	-2	18	-1
SMILES	FXN GAA850 act	HSF1 inh	AHR act	HSP90 refold inh	HSF-1 act	NR0B1 inh
COc1cc(N2CCCC2)c(OC)cc1/C=C(/C#N)c1cccc(F)c1	-1	0	69*	4	-6	1
COc1cccc(-c2nc3ccccc3s2)c1	3	20	68*	3	21	1
Cc1c(=O)n(OCc2ccc(Cl)cc2)c2ccccc2[n+]1[O-]	1	16	59*	-1	34	0
O=C(O)c1ccc(/C=N/NC(=O)C(O)(c2ccccc2)c2ccccc2)cc1	2	7	1	0	27	0
Cc1noc(C)c1CSCC(=O)Nc1ccc(S(=O)(=O)C(F)F)cc1	-1	-58*	6	.	-69	0
O=C(CN1C(=O)c2ccccc2S1(=O)=O)c1ccc(F)cc1	-8	-37	-5	2	-43	-5
COc1ccc(Cl)cc1NC(=O)Cn1c(C)csc1=O	1	.	13	.	.	0
Cn1c(N)c(N=O)c(=O)n(C)c1=S	-2	.	.	.	.	0
COc1ccc(S(=O)(=O)NC(C)C(=O)NCc2cccnc2)cc1OC (stereo not given)	0	-3	-1	0	-1	4.5*
CCOc1ccc(N=Nc2c(=O)[nH]n3c(=O)cc(C)[nH]c23)cc1	2	-2	6	2	-7	1
Nc1ccc2nc(-c3ccccn3)[nH]c2c1	0	-57*	39	1	-55	0
Cc1ccccc1C(=O)NC(=S)Nc1ccccc1C(=O)O	4	3	1	0	9	0
C=CCC1CCCC(=O)N2CCCC12 (stereo not given)	-2	.	.	.	.	0
O=C(Nc1ccc2c(c1)OCCO2)c1ccc(Cl)c(Cl)c1	5	25	2	4	50	7.0*
COc1cc(NC(=O)C2CCCCC2)c(OC)cc1NC(=O)c1ccco1	1	-1	16	-1	-3	0
CC(c1ccco1)N(C(=O)C12CC3(C)CC(C)(CC(C)(C3)C1)C2)c1ccccn1 (stereo not given)	3	6	-1	9	1	5.4*
Nc1c(C(=O)c2cccs2)oc2ccccc12	4	3	49*	2	14	1
Brc1ccccc1-c1nc(-c2ccccc2)no1	.	-14	50*	-2	-3	.
O=C(NCC(=O)N1CCOCC1)c1ccc(Cl)cc1	0	-1	2	-5	-3	1
COc1ccc(C(NC(=O)c2c(F)c(F)c(F)c(F)c2F)c2ccccc2)cc1 (stereo not given)	1	41	2	-4	53*	0
CSc1ncccc1C(=O)OCC(=O)c1cc(C)n(CC2CCCO2)c1C (stereo not given)	-2	-52*	-3	4	-58	2
COc1ccccc1N1CCN(C(=O)c2sc3nc(-c4ccc(F)cc4)cn3c2C)CC1	-3	-6	2	-1	1	-2
CCOC(=O)/C(=C\c1cccc(O)c1)c1nc2sc(C)c(C)c2c(=O)[nH]1	-3	114	0	5	161*	0
CCCOc1cccc(C(=O)Nc2cccc(NC(=O)c3ccco3)c2)c1	0	-4	48*	-5	7	-1
Oc1ccc(-c2nc3ccccc3s2)c(O)c1	4	31	8	3	61*	1
O=C(NC1CCc2ccccc21)c1cc(COc2ccc(F)cc2Cl)on1 (stereo not given)	-1	-6	2	0	-4	-1
CCOc1ccc2nc(NC(=S)N(C)C)sc2c1	5	13	-4	10	32	2
Cc1ccc(-n2nnnc2SCC(=O)Nc2ccc3c(c2)OCCO3)cc1C	0	.	2	3	.	0

Bioassay records: PubChem, several laboratories
